Among the data in PMC7862700, “An all-to-all approach to the identification of sequence-specific readers for epigenetic DNA modifications on cytosine” are binding signal values, retold here.

Holding throughout (experiment): DAPPL (digital affinity profiling via proximity ligation, sequencing); 10 mM Tris-HCl pH 7.5, 50 mM NaCl, 1 mM DTT, 4% glycerol, room temperature, 30 min; GST-TFs on glutathione beads, 16-mer random dsDNA library, 0.1% formaldehyde crosslink after washing; high values mean tight binding
The target in one assay is T1, FLI1 (Homo sapiens, UniProt Q01543 1-452).
T1 sequence: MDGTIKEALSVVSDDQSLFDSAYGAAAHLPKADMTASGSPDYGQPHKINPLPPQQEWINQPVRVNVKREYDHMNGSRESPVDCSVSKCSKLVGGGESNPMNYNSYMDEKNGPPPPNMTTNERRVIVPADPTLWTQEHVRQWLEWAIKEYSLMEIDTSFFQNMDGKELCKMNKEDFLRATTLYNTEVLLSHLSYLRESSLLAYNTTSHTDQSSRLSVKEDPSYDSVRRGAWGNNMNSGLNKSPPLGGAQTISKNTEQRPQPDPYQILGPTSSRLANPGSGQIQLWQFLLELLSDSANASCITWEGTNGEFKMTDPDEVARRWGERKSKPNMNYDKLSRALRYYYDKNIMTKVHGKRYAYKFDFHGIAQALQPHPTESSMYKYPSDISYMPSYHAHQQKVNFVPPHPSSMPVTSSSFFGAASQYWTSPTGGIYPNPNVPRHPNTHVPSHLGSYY
As to conditions: protein: recombinant; tags: N-terminal GST; dsDNA, one strand shown. Put shortly: (§1)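 The binding signal reported is, for every hexamer, its read frequency for a factor over its read frequency for the tag-only sample. Reads came from pools of yeast-expressed, GST-fused human transcription factors on glutathione beads, barcoded with DNA and mixed with that sample, which were incubated with 200 nmole of a random double-stranded 16-mer DNA library in Tris/NaCl/DTT/glycerol buffer at room temperature for 30 min. After washing, the pools were crosslinked with 0.1% formaldehyde, proximity-ligated with BsaI/T4 ligase for 1 h at 37 °C, PCR-amplified and sequenced on an Illumina NextSeq500.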

Another assay deals with T2, ELK1 (Homo sapiens, UniProt P19419 1-428).
T2 sequence: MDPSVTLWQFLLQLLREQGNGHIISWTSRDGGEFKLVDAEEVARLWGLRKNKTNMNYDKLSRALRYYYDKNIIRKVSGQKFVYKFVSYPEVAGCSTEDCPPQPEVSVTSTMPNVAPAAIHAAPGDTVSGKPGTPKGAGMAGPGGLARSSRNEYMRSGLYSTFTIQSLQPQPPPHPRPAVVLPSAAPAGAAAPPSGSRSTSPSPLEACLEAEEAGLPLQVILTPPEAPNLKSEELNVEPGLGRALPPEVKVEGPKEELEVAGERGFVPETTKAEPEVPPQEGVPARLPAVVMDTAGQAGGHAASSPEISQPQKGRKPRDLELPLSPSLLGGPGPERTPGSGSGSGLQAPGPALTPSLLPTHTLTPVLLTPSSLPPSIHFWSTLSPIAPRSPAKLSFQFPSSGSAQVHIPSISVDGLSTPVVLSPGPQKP
As to conditions: protein: recombinant; tags: N-terminal GST; dsDNA, one strand shown. In a few lines:
as §1

The target of another assay is T3, GABPA (Homo sapiens, UniProt Q06546 1-454).
T3 sequence: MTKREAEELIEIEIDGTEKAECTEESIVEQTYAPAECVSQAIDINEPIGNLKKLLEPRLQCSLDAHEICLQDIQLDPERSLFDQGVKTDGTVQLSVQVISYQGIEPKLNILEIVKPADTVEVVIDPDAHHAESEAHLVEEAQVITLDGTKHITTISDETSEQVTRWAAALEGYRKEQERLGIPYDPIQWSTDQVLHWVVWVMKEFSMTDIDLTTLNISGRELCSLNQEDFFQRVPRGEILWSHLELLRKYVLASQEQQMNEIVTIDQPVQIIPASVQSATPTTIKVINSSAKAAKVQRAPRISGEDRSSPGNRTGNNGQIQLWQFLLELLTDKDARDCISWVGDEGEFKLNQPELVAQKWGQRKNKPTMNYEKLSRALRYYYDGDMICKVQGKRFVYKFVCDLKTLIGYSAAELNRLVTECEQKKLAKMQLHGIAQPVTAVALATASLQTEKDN
The note with it: protein: recombinant; tags: N-terminal GST; dsDNA, one strand shown. In a few lines: as §1

The next assay deals with T4, ERG (Homo sapiens, UniProt P11308 1-479).
T4 sequence: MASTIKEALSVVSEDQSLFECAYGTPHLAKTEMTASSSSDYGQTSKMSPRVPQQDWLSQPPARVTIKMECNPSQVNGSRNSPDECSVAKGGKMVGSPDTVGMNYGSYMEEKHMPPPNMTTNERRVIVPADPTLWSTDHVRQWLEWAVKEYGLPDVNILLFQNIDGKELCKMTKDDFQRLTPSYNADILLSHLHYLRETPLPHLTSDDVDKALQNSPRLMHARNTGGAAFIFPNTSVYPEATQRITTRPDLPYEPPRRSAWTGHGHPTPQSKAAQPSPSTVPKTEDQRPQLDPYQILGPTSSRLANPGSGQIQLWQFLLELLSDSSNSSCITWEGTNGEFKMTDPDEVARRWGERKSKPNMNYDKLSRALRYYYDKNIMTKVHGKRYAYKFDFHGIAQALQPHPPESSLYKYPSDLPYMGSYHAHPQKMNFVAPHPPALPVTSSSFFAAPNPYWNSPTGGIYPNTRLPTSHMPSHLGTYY
As to conditions: protein: recombinant; tags: N-terminal GST; dsDNA, one strand shown. Put shortly:
as §1

The next assay deals with ELF1 (Homo sapiens, UniProt P32519 1-619). The note with it: protein: recombinant; tags: N-terminal GST; dsDNA, one strand shown. Put shortly:
as §1

The target in another assay is T5, EHF (Homo sapiens, UniProt Q9NZC4 1-300).
T5 sequence: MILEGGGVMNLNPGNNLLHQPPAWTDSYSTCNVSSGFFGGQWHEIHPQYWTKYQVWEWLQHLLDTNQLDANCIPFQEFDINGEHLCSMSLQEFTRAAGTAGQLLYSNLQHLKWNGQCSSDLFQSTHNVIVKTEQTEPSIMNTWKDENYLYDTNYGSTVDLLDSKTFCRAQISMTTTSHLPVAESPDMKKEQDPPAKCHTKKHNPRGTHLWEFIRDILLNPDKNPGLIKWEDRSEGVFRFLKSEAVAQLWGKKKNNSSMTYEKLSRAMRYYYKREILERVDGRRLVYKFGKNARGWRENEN
The note with it: protein: recombinant; tags: N-terminal GST; dsDNA, one strand shown. In a few lines:
as §1

Another assay addresses SPI1 (Homo sapiens, UniProt P17947 1-270). The note with it: protein: recombinant; tags: N-terminal GST; dsDNA, one strand shown. Put shortly:
as §1

The target in another assay is SPIB (Homo sapiens, UniProt Q01892 1-262). The note with it: protein: recombinant; tags: N-terminal GST; dsDNA, one strand shown. In a few lines: as §1
Sequence of SPIB (Q01892 whole entry): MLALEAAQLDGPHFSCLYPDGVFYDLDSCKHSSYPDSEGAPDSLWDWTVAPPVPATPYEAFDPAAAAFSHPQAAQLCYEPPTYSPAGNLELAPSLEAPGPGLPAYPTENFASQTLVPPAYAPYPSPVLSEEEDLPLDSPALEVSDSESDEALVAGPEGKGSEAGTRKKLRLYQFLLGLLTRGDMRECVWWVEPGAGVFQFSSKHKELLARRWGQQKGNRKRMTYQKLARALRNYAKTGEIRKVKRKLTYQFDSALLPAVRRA
A further assay addresses T6, ELK3 (Homo sapiens, UniProt P41970 1-407).
T6 sequence: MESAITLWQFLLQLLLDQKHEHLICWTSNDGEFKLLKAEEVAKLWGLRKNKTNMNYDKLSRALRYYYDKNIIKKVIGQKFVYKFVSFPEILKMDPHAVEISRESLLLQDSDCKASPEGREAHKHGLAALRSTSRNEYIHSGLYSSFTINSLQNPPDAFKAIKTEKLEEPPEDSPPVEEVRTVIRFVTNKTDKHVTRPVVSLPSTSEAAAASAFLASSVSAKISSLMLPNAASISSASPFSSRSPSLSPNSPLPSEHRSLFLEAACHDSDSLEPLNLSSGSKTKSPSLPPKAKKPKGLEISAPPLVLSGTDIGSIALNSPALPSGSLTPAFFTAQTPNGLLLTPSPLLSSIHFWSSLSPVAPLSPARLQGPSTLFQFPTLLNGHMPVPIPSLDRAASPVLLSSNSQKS
As to conditions: protein: recombinant; tags: N-terminal GST; dsDNA, one strand shown. In a few lines:
as §1

Another assay concerns the target T7, FEV (Homo sapiens, UniProt Q99581 1-238).
T7 sequence: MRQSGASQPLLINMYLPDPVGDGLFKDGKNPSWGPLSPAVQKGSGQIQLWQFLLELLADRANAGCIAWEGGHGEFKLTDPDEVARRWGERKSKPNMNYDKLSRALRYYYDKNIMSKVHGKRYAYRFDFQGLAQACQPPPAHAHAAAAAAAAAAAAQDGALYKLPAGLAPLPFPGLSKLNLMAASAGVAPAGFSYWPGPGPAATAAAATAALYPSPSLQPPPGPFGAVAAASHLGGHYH
The note with it: protein: recombinant; tags: N-terminal GST; dsDNA, one strand shown. Put shortly: as §1

The target in a further assay is ETV5 (Homo sapiens, UniProt P41161 1-510). As to conditions: protein: recombinant; tags: N-terminal GST; dsDNA, one strand shown. Put shortly:
as §1

A further assay concerns the target HSF1 (Homo sapiens, UniProt Q00613 1-529). As to conditions: protein: recombinant; tags: N-terminal GST; chain copies: 3; dsDNA, one strand shown. Put shortly: as §1
The target in a further assay is T8, SPIC (Homo sapiens, UniProt Q8N5J4 1-248).
T8 sequence: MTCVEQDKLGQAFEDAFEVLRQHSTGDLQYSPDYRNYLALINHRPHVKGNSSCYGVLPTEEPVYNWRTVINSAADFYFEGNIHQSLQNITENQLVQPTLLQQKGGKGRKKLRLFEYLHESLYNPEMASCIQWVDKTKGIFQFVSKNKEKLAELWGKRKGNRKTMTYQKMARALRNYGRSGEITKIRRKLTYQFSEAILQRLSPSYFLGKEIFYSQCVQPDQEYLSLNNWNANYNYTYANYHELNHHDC
The note with it: protein: recombinant; tags: N-terminal GST; dsDNA, one strand shown. Put shortly:
as §1

For the next assay, the target named is ELF4 (Homo sapiens, UniProt Q99607 1-663). The note with it: protein: recombinant; tags: N-terminal GST; dsDNA, one strand shown. Put shortly:
as §1

The target of the next assay is T9, ELK4 (Homo sapiens, UniProt P28324-2 1-405).
T9 sequence: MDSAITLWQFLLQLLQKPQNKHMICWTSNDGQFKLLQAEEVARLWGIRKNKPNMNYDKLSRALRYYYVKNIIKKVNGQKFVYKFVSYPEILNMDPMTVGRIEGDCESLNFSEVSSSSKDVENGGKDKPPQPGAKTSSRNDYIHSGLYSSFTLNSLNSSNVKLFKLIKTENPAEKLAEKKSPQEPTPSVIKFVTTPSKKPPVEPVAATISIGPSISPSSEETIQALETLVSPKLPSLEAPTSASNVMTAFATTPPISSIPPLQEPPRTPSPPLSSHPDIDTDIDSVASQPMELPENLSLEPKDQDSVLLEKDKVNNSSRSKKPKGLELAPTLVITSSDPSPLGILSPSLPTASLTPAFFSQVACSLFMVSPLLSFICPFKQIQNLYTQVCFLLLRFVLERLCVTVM
As to conditions: protein: recombinant; tags: N-terminal GST; dsDNA, one strand shown. In a few lines: as §1

The next assay deals with T10, ETV2 (Homo sapiens, UniProt O00321 1-342).
T10 sequence: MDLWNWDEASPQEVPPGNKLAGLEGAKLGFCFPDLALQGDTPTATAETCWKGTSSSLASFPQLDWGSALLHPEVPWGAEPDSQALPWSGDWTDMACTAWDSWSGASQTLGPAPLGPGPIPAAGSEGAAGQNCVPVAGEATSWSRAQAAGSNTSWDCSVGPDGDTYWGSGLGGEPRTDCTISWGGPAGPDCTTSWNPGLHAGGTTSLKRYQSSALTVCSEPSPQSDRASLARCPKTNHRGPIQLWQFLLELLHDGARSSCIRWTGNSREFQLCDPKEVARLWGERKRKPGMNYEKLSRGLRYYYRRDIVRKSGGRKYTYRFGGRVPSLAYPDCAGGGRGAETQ
As to conditions: protein: recombinant; tags: N-terminal GST; dsDNA, one strand shown. In a few lines:
as §1

For the next assay, the target named is T11, ELF3 (Homo sapiens, UniProt P78545 1-371).
T11 sequence: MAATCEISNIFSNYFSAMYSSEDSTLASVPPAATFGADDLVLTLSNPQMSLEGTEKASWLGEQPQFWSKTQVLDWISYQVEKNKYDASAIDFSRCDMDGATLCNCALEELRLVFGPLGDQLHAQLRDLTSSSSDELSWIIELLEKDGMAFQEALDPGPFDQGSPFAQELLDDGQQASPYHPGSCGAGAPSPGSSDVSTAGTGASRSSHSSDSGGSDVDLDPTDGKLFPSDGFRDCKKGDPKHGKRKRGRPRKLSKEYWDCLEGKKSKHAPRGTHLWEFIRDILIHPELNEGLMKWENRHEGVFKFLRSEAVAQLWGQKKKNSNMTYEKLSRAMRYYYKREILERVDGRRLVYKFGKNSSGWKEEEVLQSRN
The note with it: protein: recombinant; tags: N-terminal GST; dsDNA, one strand shown. In a few lines: as §1

The next assay has as its target CRX (Homo sapiens, UniProt O43186 1-299). The note with it: protein: recombinant; tags: N-terminal GST; dsDNA, one strand shown. In a few lines: as §1
Another assay deals with ETV1 (Homo sapiens, UniProt P50549 1-477). As to conditions: protein: recombinant; tags: N-terminal GST; dsDNA, one strand shown. In a few lines:
as §1

Sequence of ELF1 (P32519 whole entry): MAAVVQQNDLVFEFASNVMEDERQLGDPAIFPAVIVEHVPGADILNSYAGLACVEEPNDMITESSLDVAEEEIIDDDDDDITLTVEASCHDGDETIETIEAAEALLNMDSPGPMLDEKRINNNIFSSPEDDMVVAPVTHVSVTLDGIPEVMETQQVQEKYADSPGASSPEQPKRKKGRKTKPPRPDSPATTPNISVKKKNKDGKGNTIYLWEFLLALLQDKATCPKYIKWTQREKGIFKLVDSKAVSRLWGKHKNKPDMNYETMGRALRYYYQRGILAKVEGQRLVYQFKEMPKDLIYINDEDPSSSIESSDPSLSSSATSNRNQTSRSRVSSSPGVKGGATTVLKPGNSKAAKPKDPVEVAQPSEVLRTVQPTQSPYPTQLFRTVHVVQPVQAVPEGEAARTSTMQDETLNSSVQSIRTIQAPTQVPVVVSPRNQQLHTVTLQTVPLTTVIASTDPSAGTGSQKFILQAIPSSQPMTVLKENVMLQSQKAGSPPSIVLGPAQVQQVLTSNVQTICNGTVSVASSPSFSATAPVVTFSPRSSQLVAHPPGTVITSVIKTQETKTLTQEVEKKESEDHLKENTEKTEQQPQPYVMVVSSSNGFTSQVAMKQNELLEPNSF
Sequence of ELF4 (Q99607 whole entry): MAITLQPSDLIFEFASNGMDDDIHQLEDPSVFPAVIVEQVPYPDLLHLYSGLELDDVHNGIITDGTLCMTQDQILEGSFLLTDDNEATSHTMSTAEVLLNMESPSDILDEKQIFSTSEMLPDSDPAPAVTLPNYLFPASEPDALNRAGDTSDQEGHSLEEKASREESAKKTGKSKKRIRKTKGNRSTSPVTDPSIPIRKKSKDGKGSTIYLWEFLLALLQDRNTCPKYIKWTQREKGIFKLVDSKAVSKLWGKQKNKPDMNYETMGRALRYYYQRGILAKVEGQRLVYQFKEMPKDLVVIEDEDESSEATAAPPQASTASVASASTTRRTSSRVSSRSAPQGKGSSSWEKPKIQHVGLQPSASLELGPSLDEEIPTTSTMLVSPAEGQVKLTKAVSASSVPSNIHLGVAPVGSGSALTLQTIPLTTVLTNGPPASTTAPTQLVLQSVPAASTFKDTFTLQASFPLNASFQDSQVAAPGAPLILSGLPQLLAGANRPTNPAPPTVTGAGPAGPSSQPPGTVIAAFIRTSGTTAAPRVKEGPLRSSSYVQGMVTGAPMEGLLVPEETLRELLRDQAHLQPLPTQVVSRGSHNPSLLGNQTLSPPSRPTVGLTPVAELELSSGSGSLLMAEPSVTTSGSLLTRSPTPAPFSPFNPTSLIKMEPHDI
Sequence of CRX (O43186 whole entry): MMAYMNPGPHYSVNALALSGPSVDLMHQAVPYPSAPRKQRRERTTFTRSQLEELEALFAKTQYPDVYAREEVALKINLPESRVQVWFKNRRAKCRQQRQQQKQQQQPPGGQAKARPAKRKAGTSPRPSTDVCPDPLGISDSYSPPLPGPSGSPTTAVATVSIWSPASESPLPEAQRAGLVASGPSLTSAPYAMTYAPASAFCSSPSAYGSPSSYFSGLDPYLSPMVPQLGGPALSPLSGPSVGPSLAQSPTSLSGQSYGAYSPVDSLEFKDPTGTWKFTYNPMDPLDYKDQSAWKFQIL
Sequence of ETV1 (P50549 whole entry): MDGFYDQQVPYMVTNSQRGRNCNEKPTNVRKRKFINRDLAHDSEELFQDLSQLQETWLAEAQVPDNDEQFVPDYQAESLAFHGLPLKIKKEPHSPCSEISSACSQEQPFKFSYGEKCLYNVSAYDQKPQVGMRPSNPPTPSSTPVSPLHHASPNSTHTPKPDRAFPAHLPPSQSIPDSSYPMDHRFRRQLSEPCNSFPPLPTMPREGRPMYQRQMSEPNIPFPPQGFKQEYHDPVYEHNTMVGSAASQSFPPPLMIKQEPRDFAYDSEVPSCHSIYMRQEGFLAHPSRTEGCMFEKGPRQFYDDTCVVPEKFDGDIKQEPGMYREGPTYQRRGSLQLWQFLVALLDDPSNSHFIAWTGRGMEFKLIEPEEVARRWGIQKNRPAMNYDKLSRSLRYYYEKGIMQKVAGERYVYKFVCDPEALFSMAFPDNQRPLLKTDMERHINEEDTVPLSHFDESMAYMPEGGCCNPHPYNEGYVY
Sequence of HSF1 (Q00613 whole entry): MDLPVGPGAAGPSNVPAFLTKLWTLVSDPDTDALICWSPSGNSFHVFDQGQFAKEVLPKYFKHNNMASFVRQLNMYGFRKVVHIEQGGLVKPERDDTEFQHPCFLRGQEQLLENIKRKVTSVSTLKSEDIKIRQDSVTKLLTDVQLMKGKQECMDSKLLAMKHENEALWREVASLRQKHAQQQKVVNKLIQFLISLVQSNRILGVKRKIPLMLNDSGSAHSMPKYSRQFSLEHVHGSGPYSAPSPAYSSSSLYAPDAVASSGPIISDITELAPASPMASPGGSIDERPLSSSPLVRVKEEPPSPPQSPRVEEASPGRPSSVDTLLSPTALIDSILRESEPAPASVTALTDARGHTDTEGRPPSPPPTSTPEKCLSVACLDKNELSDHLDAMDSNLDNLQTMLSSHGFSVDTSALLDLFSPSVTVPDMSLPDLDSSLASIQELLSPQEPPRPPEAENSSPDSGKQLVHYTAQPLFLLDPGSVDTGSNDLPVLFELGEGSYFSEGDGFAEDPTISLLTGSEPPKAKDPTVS
Sequence of ETV5 (P41161 whole entry): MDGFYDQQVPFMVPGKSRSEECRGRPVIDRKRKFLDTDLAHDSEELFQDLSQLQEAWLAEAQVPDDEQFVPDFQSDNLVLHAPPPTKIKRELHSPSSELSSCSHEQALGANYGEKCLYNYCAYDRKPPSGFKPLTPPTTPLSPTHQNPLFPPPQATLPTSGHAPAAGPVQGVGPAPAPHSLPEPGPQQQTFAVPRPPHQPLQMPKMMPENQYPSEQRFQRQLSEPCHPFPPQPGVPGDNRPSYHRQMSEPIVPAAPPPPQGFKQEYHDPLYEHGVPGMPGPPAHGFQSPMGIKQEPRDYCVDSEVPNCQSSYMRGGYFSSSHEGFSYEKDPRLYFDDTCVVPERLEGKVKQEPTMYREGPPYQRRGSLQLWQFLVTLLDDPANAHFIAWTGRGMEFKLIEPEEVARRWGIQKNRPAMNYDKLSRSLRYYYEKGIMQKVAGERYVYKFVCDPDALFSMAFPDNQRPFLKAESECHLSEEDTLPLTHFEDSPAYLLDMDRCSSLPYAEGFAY

In the case of CGATCC, the binding signal with FLI1 is 1.26 fold enrichment (6-mer frequency, TF over GST control); in the assay with ELK1, 1.14 fold enrichment (6-mer frequency, TF over GST control); with GABPA, 1.19 fold enrichment (6-mer frequency, TF over GST control); in the assay with ERG, 1.21 fold enrichment (6-mer frequency, TF over GST control); with ELF1 it was 1.27 fold enrichment (6-mer frequency, TF over GST control); in the assay with EHF, 1.22 fold enrichment (6-mer frequency, TF over GST control). In addition, the binding signal with SPI1 was 1.25 fold enrichment (6-mer frequency, TF over GST control); with SPIB, 1.22 fold enrichment (6-mer frequency, TF over GST control); with ELK3, 1.38 fold enrichment (6-mer frequency, TF over GST control); with FEV it was 1.2 fold enrichment (6-mer frequency, TF over GST control); with ETV5, 1.19 fold enrichment (6-mer frequency, TF over GST control); with HSF1, 1.31 fold enrichment (6-mer frequency, TF over GST control). In addition, the binding signal was 1.11 fold enrichment (6-mer frequency, TF over GST control) with SPIC; 1.21 fold enrichment (6-mer frequency, TF over GST control) with ELF4; 1.11 fold enrichment (6-mer frequency, TF over GST control) in the assay with ELK4; 1.19 fold enrichment (6-mer frequency, TF over GST control) in the assay with ETV2; 1.08 fold enrichment (6-mer frequency, TF over GST control) with ELF3; 1.27 fold enrichment (6-mer frequency, TF over GST control) with CRX. Further, in the assay with ETV1, the binding signal is 1.25 fold enrichment (6-mer frequency, TF over GST control).
